# Experimental data as given in PubChem BioAssay.
# Where “and” joins values, the source holds several entries; their conditions need not be identical. Equal values may be shown once. For part of these data: Entries with a potency or affinity are not part of this list. Calls of active or inactive are those of the source.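 How the source made its calls, unless noted: active means compounds whose cell count with miR-34 switched on is under 0.7 times the count with it off; inactive means the rest.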
# Tests used:
# [1] = circadian clock period modulators, cell-based, LOPAC library, luminescence reporter (AID 2774; call rule not given here;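 further: values are relative to mean of DMSO wells on each plate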); conditions: circadian reporter cells, at 7 µM, actives lie on both sides
# [2] = hESC survival regulators, cell-based (AID 493140; call rule not given here;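 further: cells exposed to compounds for four days before counting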); conditions: human embryonic stem cell survival screen; stronger effect = higher value
# [3] = liver-stage malaria parasite growth inhibition, primary screen, cell-based, HepG2, luciferase luminescence, HepG2 viability (AID 624349; in the data active means parasite load remaining mostly below about 12%, no sharp cut-off; inactive means mostly above about 10%;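 further: 100% = mean of DMSO negative control wells on the same plate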); conditions: P. berghei liver stage in HepG2, luciferase luminescence, concentration not given here; parasite load remaining: stronger effect = lower value; viability: measured here: HepG2 viability without parasites
# [4] = test system: Hepatitis C virus NS3 helicase; experiment: HCV NS3 helicase inhibitors, primary screen, biochemical, fluorescence polarization, LOPAC1280 library (AID 687035; in the data active means inhibition above about 37%); conditions: Purified HCV NS3 helicase, Cy5-dT15 ssDNA binding fluorescence polarization; stronger effect = higher value; concentration not given here
# [5] = Cy5 fluorescence quenching or enhancement artefacts, artefact control for HCV NS3 helicase inhibitor project, biochemical, LOPAC1280 (AID 687037; call rule not given here); conditions: Cy5-DNA-NS3h complex fluorescence interference counterscreen
# [6] = differential killing of epithelial or mesenchymal cells, primary screen, imaging, PC-3E GFP, TEM4-18 mCherry, co-culture (AID 1345086;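 active means compounds killing one labelled cell type while sparing the other, by normalised counts and ratio limits, not self-fluorescent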;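 on all read-outs here: cells exposed to compound for 72 h before imaging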;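 on red/green cell ratio (normalised): normalised mesenchymal count divided by normalised epithelial count so high means epithelial killing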); conditions: imaging cell counts, at 1 µM; for red/green cell ratio (normalised): actives lie on both sides, counts scaled to control wells, 1 = unselective
# [7] = sensitizers of A549 cells to miR-34 induction, primary screen, imaging, A549 dox-inducible miR-34, nuclei and caspase counts (AID 1347080); conditions: A549 miR-34 inducible, Hoechst nuclei count, 48 h
# [8] = phospholipid biosynthesis inhibitors in animal cells, primary screen, cell-based, LOPAC library, screen 4 (AID 1347384; call rule not given here); conditions: phospholipid biosynthesis inhibition screen, at 10 µM
# [9] = survival rescue of mitochondrial mutant cells in low glucose, primary screen, MELAS cybrids, Rieske KO mouse fibroblasts, CellTiter-Glo (AID 1508586;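 active means mean z-score across replicates of 1.96 or higher in either the MELAS or the Rieske mutant cell line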;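 further: z relative to plate mean and SD of compound and empty wells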)
# [10] = biological target: NAD(+) hydrolase SARM1 (Homo sapiens) (UniProt Q6SZW1); experiment: SARM1 TIR NADase inhibitors, cell lysate, NAD-Glo luminescence (AID 1508614;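 active means compound whose remaining NAD level is above about 45 nM, limit read from the data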); conditions: SAM-TIR HEK293T lysate NADase, at 1 µM, stronger effect = higher value
# NAD(+) hydrolase SARM1 (Homo sapiens), sequence (Q6SZW1 whole entry, looked up): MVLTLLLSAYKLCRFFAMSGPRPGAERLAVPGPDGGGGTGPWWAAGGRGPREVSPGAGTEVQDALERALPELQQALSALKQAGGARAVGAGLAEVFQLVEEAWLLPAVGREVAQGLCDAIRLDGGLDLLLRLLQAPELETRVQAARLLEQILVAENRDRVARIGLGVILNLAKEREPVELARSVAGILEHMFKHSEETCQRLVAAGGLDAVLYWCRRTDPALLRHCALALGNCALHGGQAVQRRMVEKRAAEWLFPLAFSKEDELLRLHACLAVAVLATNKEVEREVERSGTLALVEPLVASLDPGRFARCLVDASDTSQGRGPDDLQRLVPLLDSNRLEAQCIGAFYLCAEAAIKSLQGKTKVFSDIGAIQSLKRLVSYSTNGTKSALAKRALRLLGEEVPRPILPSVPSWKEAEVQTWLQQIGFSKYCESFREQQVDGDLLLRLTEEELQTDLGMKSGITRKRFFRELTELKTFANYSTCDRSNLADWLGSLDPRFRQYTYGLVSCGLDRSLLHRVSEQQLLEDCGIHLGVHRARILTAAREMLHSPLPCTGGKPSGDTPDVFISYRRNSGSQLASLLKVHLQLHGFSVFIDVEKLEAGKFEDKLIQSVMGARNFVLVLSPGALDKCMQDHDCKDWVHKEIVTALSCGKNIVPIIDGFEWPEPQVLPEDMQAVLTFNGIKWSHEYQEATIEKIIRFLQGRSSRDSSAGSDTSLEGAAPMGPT
# [11] = viability rescue of complex I mutant cybrids, primary screen, cell-based, galactose medium, ATP luminescence (AID 1645843;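 active means z-score of at least 1.8 in each of two replicates, scored against plate mean and spread of sample wells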;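 further: positive z means more ATP and so rescue of galactose-driven cybrid death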); conditions: complex I mutant cybrid cells, 72 h, stronger effect = higher value
# [12] = biological target: Mitogen-activated protein kinase 7 (Homo sapiens) (UniProt Q13164); experiment: ERK5 transactivation activators in reporter cells, primary screen, cell-based, HTS (AID 1508626;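 active means luciferase signal above three times the same-plate solvent-only control wells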;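 further: luciferase driven by Gal4-ERK5 fusion binding five Gal4 sites before minimal TATA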); conditions: HeLa Gal4-ERK5 transactivation, 18 h, at 5 µM, stronger effect = higher value
# Mitogen-activated protein kinase 7 (Homo sapiens), sequence (Q13164 whole entry, looked up, the tested form may be a part): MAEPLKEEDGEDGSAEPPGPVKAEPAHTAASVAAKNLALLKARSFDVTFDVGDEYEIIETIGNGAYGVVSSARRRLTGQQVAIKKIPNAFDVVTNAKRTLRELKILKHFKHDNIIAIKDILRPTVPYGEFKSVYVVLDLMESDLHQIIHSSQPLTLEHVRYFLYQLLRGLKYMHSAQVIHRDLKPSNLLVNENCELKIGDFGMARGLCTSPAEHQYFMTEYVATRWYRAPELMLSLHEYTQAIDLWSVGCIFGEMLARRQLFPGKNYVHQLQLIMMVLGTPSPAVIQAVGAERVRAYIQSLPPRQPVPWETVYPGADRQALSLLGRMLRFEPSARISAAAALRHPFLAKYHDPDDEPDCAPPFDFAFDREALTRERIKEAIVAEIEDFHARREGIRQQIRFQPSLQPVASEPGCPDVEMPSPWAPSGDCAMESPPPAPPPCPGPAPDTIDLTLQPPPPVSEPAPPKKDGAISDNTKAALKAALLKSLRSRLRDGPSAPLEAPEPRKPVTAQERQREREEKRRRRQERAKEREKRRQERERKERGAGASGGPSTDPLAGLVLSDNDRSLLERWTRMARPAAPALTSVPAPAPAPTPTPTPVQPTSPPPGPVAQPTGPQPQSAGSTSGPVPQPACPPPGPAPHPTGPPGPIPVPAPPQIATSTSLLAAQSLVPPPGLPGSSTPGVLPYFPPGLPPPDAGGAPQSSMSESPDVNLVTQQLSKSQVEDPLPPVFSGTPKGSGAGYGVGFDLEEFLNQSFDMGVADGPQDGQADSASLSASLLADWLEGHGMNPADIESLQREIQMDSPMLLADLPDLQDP
# [13] = polyglutamine-triggered caspase-3 activation inhibitors, cell-based (AID 1583); conditions: polyglutamine-induced caspase-3 activation, cell assay; stronger effect = higher value;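 tested at 10 µM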
# [14] = suppressors of polyQ aggregation in yeast, 75Q-TubU reporter (AID 1593); conditions: Yeast 75Q polyglutamine aggregation reporter
# [15] = rescue of polyQ-huntingtin neuronal dysfunction in worms, whole organism, C. elegans mechanosensory neurons, N-terminal huntingtin (AID 1599); conditions: touch response, stronger effect = higher value
# [16] = inhibitors of mitochondrial cytochrome c release, biochemical, purified mitochondria (AID 1603); conditions: stronger effect = lower value;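 further: mouse liver mitochondria challenged with calcium chloride; signal normalized to the plate average as 100%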
# [17] = inhibitors of polyQ protein aggregation (AID 1604); conditions: polyglutamine-induced protein aggregation inhibition assay; stronger effect = higher value; tested at 2.5 µM
# [18] = enhancers of glutamate uptake in motor neurons, MN-1 cell line (AID 1612); conditions: MN-1 motor neuron cells, stronger effect = higher value;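 further: tested at 1 µM final; 0% = mean of DMSO vehicle wells on each plate; positive means more glutamate uptake than control and negative means less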
# [19] = reducers of polyQ inclusions in PC12 cells, cell-based, NGF-treated PC12, GFPQ80 (AID 1614); conditions: PC12 NGF-treated GFP-polyQ80 inclusion reduction;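 further: lower means fewer inclusions and 0 means no inclusions at all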
# [20] = suppressors of polyglutamine aggregation in yeast, 75Q-TubH (AID 1616); conditions: S. cerevisiae 75Q-TubH polyglutamine aggregation suppression; stronger effect = higher value
# [21] = measured here: epithelial PC-3E GFP cell survival
# [22] = measured here: mesenchymal TEM4-18 mCherry cell survival
# [23] = stronger effect = lower value, cell number ratio, induced over uninduced
# [24] = measured here: relative caspase fold change +Dox/-Dox
# [25] = measured here: total cells with miR-34 induction, stronger effect = lower value
# [26] = measured here: total cells without miR-34 induction
# [27] = MELAS cybrid survival, CellTiter-Glo 48 h, stronger effect = higher value
# [28] = Rieske KO mouse fibroblast survival, CellTiter-Glo 72 h
smiles,measurement,setting,value
N[C@H]1CONC1=O,period change,[1],-0.055 h (inactive)
same,survival,[2],1.5 (inactive)
same,parasite load remaining,[3],74% (inactive)
same,viability,[3],71%
same,inhibition,[4],0% (inactive)
same,fluorescence ratio (interference),[5],1 (inactive)
same,red/green cell ratio (normalised),[6],0.88 (inactive)
same,normalised cell number,[6]; [21],1.18
same,normalised cell number,[6]; [22],1.03
same,fold change,[7]; [23],1.03 (inactive) and 0.935 (inactive) and 0.898 (inactive)
same,fold change,[7]; [24],1.58 and 1.14 and 0.652
same,cell count,[7]; [25],10600 and 9010 and 9280
same,cell count,[7]; [26],10300 and 9640
same,outcome,[8],inactive
same,z-score,[9]; [27],-0.786 (inactive)
same,z-score,[9]; [28],-1.27
same,remaining NAD,[10],10 nM (inactive)
same,z-score,[11],-0.18 (inactive)
O=C(O)c1ccccc1,parasite load remaining,[3],29.9% (inactive)
same,viability,[3],83.9%
same,red/green cell ratio (normalised),[6],1.1 (inactive)
same,normalised cell number,[6]; [21],1.23
same,normalised cell number,[6]; [22],1.35
same,fold change,[7]; [23],0.957 (inactive) and 0.932 (inactive)
same,fold change,[7]; [24],0.544 and 1.69
same,cell count,[7]; [25],8250 and 11300
same,cell count,[7]; [26],8620 and 12100
same,z-score,[9]; [27],-0.248 (inactive)
same,z-score,[9]; [28],-0.209
same,remaining NAD,[10],10 nM (inactive)
same,luciferase signal,[12],36 AU (inactive)
CC(C)Cc1ccc([C@H](C)C(=O)O)cc1,period change,[1],-0.055 h (inactive)
same,survival,[2],6.58 (inactive)
same,parasite load remaining,[3],89.2% (inactive)
same,viability,[3],95.1%
same,inhibition,[4],-6% (inactive)
same,fluorescence ratio (interference),[5],0.9 (inactive)
same,red/green cell ratio (normalised),[6],0.85 (inactive)
same,normalised cell number,[6]; [21],0.93
same,normalised cell number,[6]; [22],0.79
same,fold change,[7]; [23],1.1 (inactive) and 0.885 (inactive)
same,fold change,[7]; [24],1.11 and 1.2
same,cell count,[7]; [25],10400 and 9190
same,cell count,[7]; [26],9420 and 10400
same,outcome,[8],inactive
same,z-score,[9]; [27],0.343 (inactive)
same,z-score,[9]; [28],-0.398
same,remaining NAD,[10],26 nM (inactive)
same,z-score,[11],0.53 (inactive)
CC(=O)OCC(=O)[C@@]1(O)CCC2C3CCC4=CC(=O)C=C[C@]4(C)[C@@]3(Cl)[C@@H](Cl)C[C@@]21C (stereo partly drawn),red/green cell ratio (normalised),[6],1 (inactive)
same,normalised cell number,[6]; [21],1.2
same,normalised cell number,[6]; [22],1.2
same,fold change,[7]; [23],0.864 (inactive)
same,fold change,[7]; [24],1.22
same,cell count,[7]; [25],6210
same,cell count,[7]; [26],7190
O=C(O)C1=CC(=C(c2ccc(O)c(C(=O)O)c2)c2ccc(O)c(C(=O)O)c2)C=CC1=O,period change,[1],-0.145 h (inactive)
same,inhibition,[4],96% (active)
same,fluorescence ratio (interference),[5],1 (inactive)
same,red/green cell ratio (normalised),[6],1.1 (inactive)
same,normalised cell number,[6]; [21],1.19
same,normalised cell number,[6]; [22],1.31
same,fold change,[7]; [23],1.06 (inactive)
same,fold change,[7]; [24],1.49
same,cell count,[7]; [25],8760
same,cell count,[7]; [26],8290
same,outcome,[8],inactive
same,luciferase signal,[12],12 AU (inactive)
same,z-score,[11],5.43 (active)
CC(C)CC(N)=O,red/green cell ratio (normalised),[6],0.8 (inactive)
same,normalised cell number,[6]; [21],1.07
same,normalised cell number,[6]; [22],0.86
same,fold change,[7]; [23],0.906 (inactive) and 0.908 (inactive)
same,fold change,[7]; [24],0.955 and 0.851
same,cell count,[7]; [25],8450 and 8440
same,cell count,[7]; [26],9330 and 9300
same,z-score,[9]; [27],-0.0903 (inactive)
same,z-score,[9]; [28],-0.199
same,remaining NAD,[10],10 nM (inactive)
CC(=O)c1ccc(S(=O)(=O)NC(=O)NC2CCCCC2)cc1,period change,[1],-0.09 h (inactive)
same,survival,[2],14 (inactive)
same,parasite load remaining,[3],38.7% (inactive) and 91.1% (inactive) and 69.3% (inactive)
same,viability,[3],49.8% and 90.7% and 105%
same,inhibition,[4],-2% (inactive)
same,fluorescence ratio (interference),[5],1 (inactive)
same,red/green cell ratio (normalised),[6],0.86 (inactive)
same,normalised cell number,[6]; [21],0.99
same,normalised cell number,[6]; [22],0.85
same,fold change,[7]; [23],1.04 (inactive) and 0.892 (inactive) and 0.85 (inactive)
same,fold change,[7]; [24],2.43 and 1.31 and 5.06
same,cell count,[7]; [25],10800 and 8720 and 11600
same,cell count,[7]; [26],10400 and 9780 and 13600
same,outcome,[8],inactive
same,z-score,[9]; [27],0.0376 (inactive)
same,z-score,[9]; [28],-0.115
same,remaining NAD,[10],10 nM (inactive)
same,luciferase signal,[12],44 AU (inactive)
same,z-score,[11],0.71 (inactive)
C[C@@H]1CC2C3CCC4=CC(=O)C=C[C@]4(C)[C@@]3(F)[C@@H](O)C[C@]2(C)[C@@]1(O)C(=O)CO (stereo partly drawn),inhibition,[13],-20.4%
same,score,[14],1.07
same,rescue above control,[15],-7.18
same,cytochrome c release ratio,[16],0.84
same,inhibition of aggregation,[17],31.7%
same,glutamate uptake change,[18],53.3%
same,inclusion score,[19],2
same,aggregation suppression score,[20],1.35
same,parasite load remaining,[3],152% (inactive) and 64.1% (inactive)
same,viability,[3],77.2% and 87.1%
same,red/green cell ratio (normalised),[6],1.24 (inactive)
same,normalised cell number,[6]; [21],1.34
same,normalised cell number,[6]; [22],1.66
same,fold change,[7]; [23],0.825 (inactive)
same,fold change,[7]; [24],2.2
same,cell count,[7]; [25],7310
same,cell count,[7]; [26],8850
N=C(N)SCCN,period change,[1],-0.04 h (inactive)
same,inhibition,[4],-3% (inactive)
same,fluorescence ratio (interference),[5],1 (inactive)
same,red/green cell ratio (normalised),[6],0.88 (inactive)
same,normalised cell number,[6]; [21],1.12
same,normalised cell number,[6]; [22],0.98
same,fold change,[7]; [23],0.958 (inactive) and 1.11 (inactive)
same,fold change,[7]; [24],2.51 and 0.757
same,cell count,[7]; [25],9240 and 6110
same,cell count,[7]; [26],9640 and 5490
same,outcome,[8],inactive
same,luciferase signal,[12],96 AU (inactive)
same,z-score,[11],-0.855 (inactive)
CO[C@@]12[C@@H]3NC3CN1C1=C(C(=O)C(N)=C(C)C1=O)[C@@H]2COC(N)=O (stereo partly drawn),inhibition,[13],-29.8%
same,score,[14],2
same,rescue above control,[15],0
same,cytochrome c release ratio,[16],1
same,inhibition of aggregation,[17],29.2%
same,glutamate uptake change,[18],0.5%
same,aggregation suppression score,[20],1.38
same,parasite load remaining,[3],0.12% (inactive)
same,viability,[3],22.5%
same,red/green cell ratio (normalised),[6],1.09 (inactive)
same,normalised cell number,[6]; [21],1.03
same,normalised cell number,[6]; [22],1.13
same,fold change,[7]; [23],0.986 (inactive)
same,fold change,[7]; [24],0.958
same,cell count,[7]; [25],1840
same,cell count,[7]; [26],1870
COC1CC2CCC(C)C(O)(O2)C(=O)C(=O)N2CCCCC2C(=O)OC(C(C)CC2CCC(O)C(OC)C2)CC(=O)C(C)/C=C(\C)C(O)C(OC)C(=O)C(C)CC(C)/C=C/C=C/C=C/1C (stereo not drawn),parasite load remaining,[3],60.9% (inactive)
same,viability,[3],98.1%
same,red/green cell ratio (normalised),[6],1.36 (inactive)
same,normalised cell number,[6]; [21],0.36
same,normalised cell number,[6]; [22],0.49
same,fold change,[7]; [23],0.865 (inactive)
same,fold change,[7]; [24],3.67
same,cell count,[7]; [25],7720
same,cell count,[7]; [26],8920
